# Source: PubChem BioAssay
# SENP8 block-1: human SENP8 protease inhibitors, primary screen, biochemical, fluorescence, Nedd8 protein substrate, uHTS; recombinant SENP8; AID 602440, 2012; inhibition, % at 20 µM; hit rate 0.64% among 360,000; in the data active means inhibition mostly above about 40%, no sharp cut-off; inactive means mostly below about 27%
# SENP8 block-2: SENP8 protease inhibitors, primary screen, biochemical, luminescence | Sentrin-specific protease 8 (Homo sapiens), Q96LD8 | purified SENP8, Z-RLRGG-aminoluciferin cleavage | inhibition, % at 10 µM | hit rate 1.2% among 330,000; in the data active means inhibition above about 50%
# SENP6 block: SENP6 protease inhibitors, primary screen, biochemical, luminescence, uHTS | hit rate 1.8% among 330,000 | inhibition, % at 10 µM | AID 2599, 2010 | Recombinant SENP6 catalytic domain, aminoluciferin luminescence | Sentrin-specific protease 6 (Homo sapiens), Q9GZR1;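 active means inhibition above about 50% at the single tested dose, limit read from the data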;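 further: plate controls were DMSO wells with enzyme for no effect and DMSO wells lacking enzyme for full effect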
# Platelet DG rel: inhibitors of platelet dense granule secretion, primary screen, cell-based, MLPCN, human platelets; inhibition, %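 (compounds screened at 7.5 µM in platelet-rich plasma)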; human platelet-rich plasma, SFLLRN dense granule ATP release, luminescence; AID 1663, 2009; hit rate 0.22% among 300,000;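 active means mean replicate score, as percent of positive control, at or above 50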
# SENP7 inh: SENP7 protease inhibitors, primary screen, biochemical, luminescence, uHTS; AID 434973, 2010; inhibition, % at 5 µM; Sentrin-specific protease 7 (Homo sapiens), Q9BQF6; recombinant SENP7, Z-RLRGG-aminoluciferin luminescence, 40 min; hit rate 1.5% among 330,000;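 active means inhibition above about 50% at the single test dose, limit read from the data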;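 further: plate controls were DMSO with enzyme for no effect and no enzyme buffer wells for full effect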
# Target sequence (Q9BQF6 706-1050 limits assumed): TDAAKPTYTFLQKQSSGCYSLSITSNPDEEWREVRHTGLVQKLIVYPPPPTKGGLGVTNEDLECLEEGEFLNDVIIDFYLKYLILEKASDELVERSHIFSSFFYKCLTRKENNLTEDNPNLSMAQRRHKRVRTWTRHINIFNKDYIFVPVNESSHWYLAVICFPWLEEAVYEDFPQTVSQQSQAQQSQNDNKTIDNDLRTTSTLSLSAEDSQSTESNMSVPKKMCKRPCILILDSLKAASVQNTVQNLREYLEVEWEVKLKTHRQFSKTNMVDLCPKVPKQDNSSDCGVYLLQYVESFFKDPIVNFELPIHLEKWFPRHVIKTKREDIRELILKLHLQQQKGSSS
# SENP8 conf: SENP8 protease inhibitors, retest, confirmation, biochemical, luminescence, single concentration | shares compounds with SENP7 inh | Recombinant SENP8, Z-RLRGG-aminoluciferin luminescence, 60 min | inhibition, % at 12.5 µM | hit rate 40% among 6,200;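 active means mean inhibition across replicates above about 50%, limit read from the data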
# SENP6 confirm: SENP6 protease inhibitors, confirmation, biochemical, luminescence, single concentration | shares compounds with SENP7 inh | recombinant SENP6, Z-RLRGG-aminoluciferin luminescence | inhibition, % at 12.5 µM | hit rate 58% among 6,200
# SENP7 conf: SENP7 protease inhibitors, retest, confirmation, biochemical, luminescence, single concentration; shares compounds with SENP7 inh; recombinant SENP7, Z-RLRGG-aminoluciferin luminescence, 40 min; inhibition, % at 12.5 µM; hit rate 69% among 6,200; AID 488917, 2010
# Casp3 select: caspase-3 protease inhibitors, confirmation, selectivity assay for SENP inhibitor project, biochemical, single concentration; inhibition, % at 12.5 µM; purified caspase-3, Z-DEVD-aminoluciferin luminescence, 60 min; hit rate 60% among 6,200; shares compounds with SENP7 inh;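 active means mean inhibition above about 50%, limit read from the data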;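 further: plate controls were enzyme with DMSO for no effect and wells without caspase-3 for full effect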
# Target sequence (P42574 28-227 limits assumed): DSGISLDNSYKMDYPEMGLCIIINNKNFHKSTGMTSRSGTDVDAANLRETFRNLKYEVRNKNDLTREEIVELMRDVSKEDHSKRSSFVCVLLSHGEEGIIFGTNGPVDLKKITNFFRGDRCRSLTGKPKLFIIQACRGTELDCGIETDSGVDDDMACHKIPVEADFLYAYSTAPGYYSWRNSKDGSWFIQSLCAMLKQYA
# SENP luc ctr: luminescence interference (SENP counter-screen) | shares compounds with SENP7 inh | Pre-incubated SENP8/Z-RLRGG-aminoluciferin, luciferase luminescence interference | inhibition, % at 12.5 µM | hit rate 39% among 6,200;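 active means mean inhibition above about 50% when retested at one dose, limit read from the data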;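 further: plate controls were DMSO wells with completed reaction for no effect and substrate without enzyme for full effect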
# * marks the source's active call; other numbers are inactive results; i = inactive; ? = inconclusive; . = no result shown. A selection: hits, their analogues and other compounds. The true share with any hit is near 2.4%.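 How the source made its calls, unless noted: active means mean inhibition above about 50% in the one-dose retest (limit read from the data); inactive means the rest.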
SMILES,SENP8 block-1,SENP8 block-2,SENP6 block,Platelet DG rel,SENP7 inh,SENP8 conf,SENP6 confirm,SENP7 conf,Casp3 select,SENP luc ctr
Oc1ccc(Cl)cc1N=Cc1sc2ccccc2c1Cl,0.0,.,.,-5.8,.,.,.,.,.,.
COc1cccc(/C=C2/SC(=S)N(CCC(=O)N3CCOCC3)C2=O)c1,26.5,4.8,-7.1,1.4,2.9,.,.,.,.,.
Nc1cc2cccnc2cc1Cl,-374.1,.,.,.,.,.,.,.,.,.
Cc1cccc(-c2nc3cc([N+](=O)[O-])ccc3o2)c1,15.9,25.9,20.9,2.1,81.9*,15.1,31.9,71.6*,75.3*,33.6
COc1ccc(C(=O)N2CCN(c3ncnc4c(-c5ccccc5)nsc34)CC2)cc1,-78.7,.,.,0.7,.,.,.,.,.,.
FC(F)(F)c1nc2cc3nc4ccccc4[nH]c3cc2n1,8.0,49.1,54.0*,-6.9,27.9,66.9*,64.9*,86.0*,80.5*,69.6*
CCCc1ccc(OC(=O)c2ccc(O)cc2Cl)cc1,11.4,65.5*,61.2*,0.1,46.2,57.5*,72.7*,89.6*,22.8,30.7
Cc1cccc(CN2CCC(CNC(=O)CSc3cc(=O)n(C)c4cc(Cl)ccc34)CC2)c1,-18.2,-7.1,0.4,4.9,1.6,.,.,.,.,.
N#Cc1c(C(F)(F)F)cc(-c2ccc(F)cc2)[nH]c1=O,-391.5,8.2,23.6,-2.5,-7.8,.,.,.,.,.
C/C=C/c1ccc(OCCCCn2cncn2)c(OC)c1,2.5,7.2,-5.5,.,-1.4,.,.,.,.,.
O=C(N/N=C/c1cccc(Oc2ccccc2)c1)c1cccc(O)c1,4.8,37.2,60.0*,7.1,37.6,47.8,42.7,61.6*,27.8,22.3
COc1cccc(CNc2nc3cc(-c4cnn(Cc5ccccc5)c4)sc3c(=O)n2C)c1,-49.5,.,.,.,.,.,.,.,.,.
Cc1cccc(-c2cnn(-c3ccccc3)c2N)c1,6.7,44.3,50.3*,5.8,65.7*,42.5,42.4,81.0*,64.2*,63.5*
O=C1C(Nc2cccc(O)c2)=C(N2CCCCC2)C(=O)c2ccccc21,76.2*,63.3*,81.1*,-5.0,41.1,56.6*,77.0*,44.8,94.5*,-1.0
COc1ccc(NC(=O)CCNS(=O)(=O)c2ccccc2F)cc1S(N)(=O)=O,5.0,-2.3,-12.7,-8.1,6.5,.,.,.,.,.
Cc1ccc(C(=O)Nc2cccc(C(=O)O)c2)cc1,.,95.3*,91.8*,22.1,98.7*,98.9*,99.8*,102.8*,96.1*,98.3*
C=CCNC(=O)C1CC(=O)N(c2ccc(OCC(=O)N3CCCC3)cc2)C1 (configuration not stated),13.5,-8.0,-5.8,4.3,9.1,.,.,.,.,.
CC(C)(C)C(=O)Nc1ccc(-c2nc3ccccc3c(=O)o2)cc1,-14.9,-0.9,62.0*,11.7,67.5*,3.5,6.4,11.7,12.7,6.2
O=Nc1c2cc(-c3ccccc3)[nH]nc-2c2ccccc12,13.9,.,.,?,.,.,.,.,.,.
Cc1cc(NC(=O)c2ccccc2F)on1,12.0,-8.6,-15.1,-4.2,-13.6,.,.,.,.,.
Cc1nn(CC(=O)O)c(C)c1Cl,10.1,6.7,0.8,0.8,94.8*,-10.2,-2.9,-6.4,2.0,3.6
COc1ccc(Oc2ccc(-c3ccn[nH]3)cc2)cc1,34.8,0.2,-12.8,3.9,0.3,.,.,.,.,.
COc1ccc2oc3ccc(OC)cc3c(=O)c2c1,-270.5,62.1*,31.5,9.1,89.3*,19.6,53.3*,69.5*,45.8,16.7
Cn1cc(C(=O)c2ccccc2)cc1-c1nc2ccccc2n1C,-71.3,-3.2,-21.0,-1.0,-3.8,.,.,.,.,.
Cc1nc2nc(-c3ccc(F)cc3)cn2nc1C,-318.0,71.2*,67.4*,.,0.5,47.4,91.9*,100.1*,96.6*,54.4*
SMILES,SENP8 block-1,SENP8 block-2,SENP6 block,Platelet DG rel,SENP7 inh,SENP8 conf,SENP6 confirm,SENP7 conf,Casp3 select,SENP luc ctr
CCN1CCN(C2=C(NS(=O)(=O)c3ccc(C)cc3)C(=O)c3ccccc3C2=O)CC1,42.9*,30.2,51.9*,16.3,21.1,-4.0,26.0,6.5,2.6,-4.1
O=C(NC1CCCCC1)c1n[nH]c2c1CCCCC2,11.5,83.9*,89.5*,.,89.7*,85.7*,85.8*,97.4*,93.9*,73.3*
O=[N+]([O-])c1ccccc1N/N=C\c1ccccc1Cl,36.5,84.2*,91.3*,15.3,97.1*,15.6,17.2,7.2,55.6*,3.1
Cc1ccsc1/C=C1\CCC(C2CCCC2)C1=O (configuration not stated),14.4,85.1*,96.8*,5.6,83.2*,76.4*,80.9*,92.2*,79.7*,69.6*
Cc1oc(-c2ccccc2)nc1C(=O)OCC(=O)NC(=O)NCC(C)C,-3.3,25.5,-23.4,0.5,64.5*,3.8,5.9,17.2,28.1,12.5
Cc1ccn2cc(-c3cnoc3C)nc2c1,-227.8,-8.3,1.1,2.4,3.1,.,.,.,.,.
Cc1cc(/C=C2/NC(=O)N(c3ccccc3)C2=O)c(C)n1-c1cccnc1,-293.9,4.2,-10.9,4.0,-0.2,.,.,.,.,.
Cc1ccc(C2=NN(S(C)(=O)=O)C(c3cccs3)C2)cc1 (configuration not stated),21.8,53.6*,73.7*,11.7,51.6*,68.1*,64.5*,86.8*,75.4*,66.7*
O=C(/C=C/c1cccs1)Nc1nncs1,0.9,1.5,24.3,8.3,19.6,.,.,.,.,.
CCOC(=O)c1c(C)[nH]c(N=Nc2cccc(OC)c2)c1C,20.4,20.6,5.2,6.0,58.3*,58.1*,61.8*,88.3*,27.3,33.5
O=C(NCc1ccco1)c1cc([N+](=O)[O-])ccc1N1CCOCC1,18.1,-0.6,94.6*,-2.6,-11.8,-6.1,-5.4,-4.9,-5.4,-5.0
Clc1ccc2nc(N3CCCCC3)[nH]c2c1,12.9,27.0,58.6*,20.6,52.2*,47.7,46.8,80.1*,71.6*,58.8*
CCCCCC(C)NC(=O)c1cc(S(=O)(=O)N2CCCCC2)ccc1N1CCOCC1 (configuration not stated),-17.1,1.4,4.9,.,-0.3,.,.,.,.,.
